# Bioassay records (PubChem BioAssay)
# IL-1B inflam inh: inflammasome signaling inhibition, IL-1 beta readout | THP-1 LPS/ATP IL-1B secretion, AlphaLISA, 16 h; hits give low values | activity change, % at 57.5 µM | 360,000 tested, 4.7% active; in the data active = activity change below about -50%; inconclusive = mostly about -30% to -49%
#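 THP-1 cells pretreated 1 hr with compounds (up to 57.5 uM final), then stimulated with LPS (250 ng/mL final) plus ATP (1.25 mM final); secreted IL-1B measured by AlphaLISA after 16 hr, decreased signal indicating inhibition.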
# DT40 TDP1 no CPT: qHTS for Inhibitors of human tyrosyl-DNA phosphodiesterase 1 (TDP1): qHTS in cells in absence of CPT; Potency, µM (doses to about 46.2 µM), for the others: top-dose activity change, negative = growth inhibition, usual class: inhibitors; 420,000 tested, 15% active; DT40 Tdp1-/- hTDP1 cells, no CPT, ATP luminescence, 48 h; note: potency is the fitted concentration of half-maximal effect; nearly all actives have a fitted effect of over 55% in size
#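 Stably hTDP1-transfected Tdp1-null chicken DT40 cells were treated with library compounds minus camptothecin and grown for at least 48 hr at 37 °C, after which cellular ATP was quantified by luminescence.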
# HT1080-NT tox: kills 2HG-producing HT-1080-NT fibrosarcoma cells; HT-1080-NT fibrosarcoma viability, CellTiter-Glo ATP luminescence, 48 h; Potency, µM (titrated, usually from 46.1 µM), inactives show at the highest dose activity, negative = less viability, actives largely listed as cytotoxic; 360,000 tested, 1.6% active;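 note: NT is the 2HG producing partner of a matched IDH1 knockdown line; potency is the fitted concentration of half-maximal effect; 0% = DMSO-treated cells and -100% = media-only wells without cells; nearly all actives have a fitted effect of over 55% in size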
#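 Toxicity toward the 2HG-producing NT line was scored as %Activity, normalised to DMSO and no-cell wells, from CellTiter-Glo luminescence after 48 hours' treatment.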
# HT1080 IDH1KD tx: HT-1080 IDH1 knockdown cell toxicity (counter line) | HT-1080 IDH1 knockdown viability, ATP luminescence, 48 h | Potency, µM (series often up to 46.1 µM), inactives show at the top dose activity, negative = toxicity, most hits filed as cytotoxic | 360,000 tested, 2% active | AID 686971;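 note: potency is the fitted concentration of half-maximal effect; 0% = DMSO wells and -100% = cell-free medium wells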
#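 Assay cells: HT-1080 with IDH1 knockdown, 750 per well, RPMI/5% FBS. Exposure: 48 h at 37 °C following 2 h pre-incubation. Read: CellTiter-Glo luminescence; fitted concentration-response, curve class assigned.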
# DT40 TDP1 CPT: DT40-hTDP1 cell growth loss with CPT. Potency, µM (highest dose often 46.2 µM), for the others: at the highest dose activity change, negative = growth inhibition, actives largely listed as inhibitors. 420,000 tested, 12% active. chicken DT40 Tdp1-/-;hTDP1 cells + 20 nM CPT, ATP luminescence, 48 h; note: potency is the fitted concentration of half-maximal effect; nearly all actives have a fitted effect of over 55% in size
#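 Cell growth measured by CellTiter-Glo luminescence after a minimum 48 h, 37 C compound exposure with 20 nM CPT in Tdp1-knockout DT40 cells stably expressing hTDP1, seeded 400/well; qHTS titration format.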
# The depositor's hits bear a star; u = inconclusive; x = no result given; [ ] = remark or other dose. Rows were chosen to be rich in hits. Some 19% of all compounds tested hit in one or more screens of this group. Unless noted, calls come from the whole dose curve; as a rule, active = well fitted curve in the direction sought with a large enough effect; inconclusive = small, poorly fitted or top-dose-only effect, or another doubt; inactive = no such curve, though single readings can be large; an effect the other way counts as inactive or inconclusive. Unless noted, % is set by controls: 0 for no effect and ±100 for the full control effect.
SMILES,IL-1B inflam inh,DT40 TDP1 no CPT,HT1080-NT tox,HT1080 IDH1KD tx,DT40 TDP1 CPT
Cc1nc([N+](=O)[O-])c(Br)n1CC(=O)c1ccc(Cl)cc1,-116*,7.3µM*,u,18µM*,8.2µM*
O=C1C=C(Nc2ccccc2O)c2ccccc2C1=O,-90*,3.3µM*,u,u,3.7µM*
Cc1ccccc1OCC(=O)N/N=C/c1ccc([N+](=O)[O-])o1,8,8.2µM*,-26%,u,10µM*
O=c1cc(Cc2ccc([N+](=O)[O-])cc2)[nH]c(=O)[nH]1,-1,-2%,7%,10%,-1%
CCCCCCCCCCCCCCCC(=O)OCC(COP(=O)(O)O)OC(=O)CCCCCCCCCCCCCCC (stereo not given),x,0%[4.12 µM],x,x,3%[4.12 µM]
CC(C)(C)NS(=O)(=O)c1cc(C(=O)Nc2sccc2C#N)ccc1Cl,4,12µM*,u,u,16µM*
O=C(Cn1ncc2c3ccccc3n(Cc3cccc(Cl)c3)c2c1=O)N1CCCCC1,x,12µM*,x,x,21µM*
Cc1nc2c(-c3ccc(F)cc3)cnn2c(N)c1-c1ccccc1,-73*,u,u,u,u
O=C(NC(=S)Nc1ccc(NC(=O)c2ccccc2)cc1)c1ccc(F)cc1,-6,1%,u,-16%,7%
CCCN1CNc2c(c(=O)[nH]c(=S)n2CCc2ccc(OCC)c(OCC)c2)C1,x,u,2%,2%,-20%
Cc1nc(C)c(C(=O)NNS(=O)(=O)c2ccc3ccccc3c2)s1,54,23µM*,u,u,u
Cc1c(-n2c(SCC(=O)O)nnc2-c2ccccc2Br)c(=O)n(-c2ccccc2)n1C,-7,18%,14%,1%,-13%
O=C(NC(=S)Nc1cccc(S(=O)(=O)NC2=NCCC2)c1)c1cc(-c2ccco2)nc2ccccc12,46,3.7µM*,9.2µM*,1.6µM*,4.6µM*
CCOc1c(Br)cc(C2NS(=O)(=O)N=C3CCCCCN32)cc1OC (stereo not given),0,16µM*,2%,6%,u
Nc1ccc(S(=O)(=O)NN=CC=Cc2ccccc2[N+](=O)[O-])cc1,-8,u,2%,1%,u
CCOc1ccc(NC(=O)c2oc3ccccc3c2NC(=O)c2ccc(OC)cc2OC)cc1,x,18µM*,x,x,23µM*
O=C(NCC(c1ccco1)N1CCCC1)c1cccc(S(=O)(=O)N2CCOCC2)c1 (stereo not given),19,11%,1%,-2%,0%
O=C(NC(c1cccnc1)c1ccc2c(c1)OCO2)C1CCN(CCOc2ccc(Cl)cc2Cl)CC1 (stereo not given),-68*,u,u,18µM*,-45%
CCOC(=O)C1=C(CN2CCOCC2)NC(=O)NC1c1cccc([N+](=O)[O-])c1 (stereo not given),10,6%,7%,4%,8%
O=C(NN1CCCCCC1)c1ccccc1F,-2,-1%,13%,19%,-7%
CC(C)c1ccc(CC(=O)N2CCC2(C)C(=O)NCCC#N)cc1 (stereo not given),0,-25%,12%,5%,-34%
CC(=O)N1CCN(c2ccc(NCc3cccc4ccccc34)cc2)CC1,-76*,u,-20%,-3%,u
CCc1ccc(-c2cc(C)no2)cc1S(=O)(=O)N1CCN(c2cccc(C)c2C)CC1,36,u,5%,0%,23µM*
Cc1ccc2ncnc(Nc3cccc([N+](=O)[O-])c3)c2c1,-5,u,11%,4%,23µM*
Cc1cc([N+](=O)[O-])nn1CC(=O)NCc1nc2ccccc2[nH]1,16,14%,14%,1%,0%
SMILES,IL-1B inflam inh,DT40 TDP1 no CPT,HT1080-NT tox,HT1080 IDH1KD tx,DT40 TDP1 CPT
CCOc1ccc(N2C(=O)CC(Sc3nc(CC(C)C)ccc3C#N)C2=O)cc1 (stereo not given),-1,u,8%,0%,23µM*
Cc1ccc(CN(C)C(=O)C2CCN(C(=O)Nc3ccccc3)CC2)o1,10,-19%,2%,6%,4%
N=c1n(CC(=O)c2ccc([N+](=O)[O-])cc2)c2ccccc2n1Cc1ccccc1Cl,-60*,2.9µM*,-1%,-9%,2.9µM*
CCOc1ccc(OCC)c(S(=O)(=O)NCc2ccccc2)c1,-24,-18%,1%,1%,-1%
O=C(Nc1ccc(F)cc1)C(c1ccnc2ccccc12)N1CCN(CC(=O)N2CCCC2)CC1 (stereo not given),17,7%,2%,1%,4%
Cc1[nH]n(-c2ncc(-c3ccccc3)s2)c(=O)c1C(c1ccc(Cl)cc1)C(C#N)C#N (stereo not given),-64*,u,7%,8%,u
CN(c1ccccc1)S(=O)(=O)c1cccc(C(=O)NNC(=O)c2ccccc2)c1,14,16µM*,-11%,-21%,16µM*
COc1cc(Cl)c(C)cc1NC(=O)CCc1c(C)nc2cc(-c3cccc(F)c3)nn2c1C,x,6%,x,x,2%
CCOCCCN1C(=O)CN(C2CCCCCC2)C(=O)C1c1ccc(OC(C)C)c(OC)c1 (stereo not given),x,-22%,x,x,-28%
O=[N+]([O-])c1ccc(NN=Cc2ccccc2O)nc1,59,5.8µM*,u,7.3µM*,5.8µM*
COc1ccc(OCC(=O)NCC(c2ccc(OC)cc2)N2CCOCC2)cc1 (stereo not given),x,u,x,x,-15%
COC(=O)c1ccc(Oc2ccc(S(=O)(=O)N3CCCCC3)cc2N)cc1,12,16µM*,u,-15%,u
COC(=O)C1=C(N)N(c2ccccc2C(F)(F)F)C2=C(C(=O)CCC2)C1c1ccc2c(c1)OCO2 (stereo not given),-5,u,-15%,-12%,23µM*
